Compound activity: PubChem BioAssay, Sanford-Burnham Center for Chemical Genomics
Hits are enriched below; roughly 6.3% of the tested compounds scored in any of these assays.
tim23-1 inh – tim23-1 yeast growth inhibition; 330,000 compounds, 1.3% hits; AID 463212; S. cerevisiae tim23-1 growth, BacTiter-Glo luminescence, 24 h; inhibition, % at 20 µM;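 active = growth inhibition of the mutant yeast at or above 50%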;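 note: temperature-sensitive mutant grown at 25 °C; plate controls were DMSO-treated mutant yeast for no effect and medium wells lacking yeast for full effect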
tim10-1 inh – tim10-1 yeast growth inhibition; 330,000 compounds, 2.2% hits; inhibition, % at 20 µM; S. cerevisiae tim10-1 ts strain growth, BacTiter-Glo, 24 h;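 active = inhibition of at least 40%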;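 note: mutant grown at 25 °C; 0% = DMSO wells with yeast and 100% = wells holding no yeast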
MPTP block – blocks calcium-induced mitochondrial swelling | isolated mouse mitochondria, Ca2+ swelling absorbance, 30 min | inhibition, % at 10 µM | 360,000 compounds, 1.4% hits;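 active = inhibition of 50% or more, scaled per plate between neutral and stimulator controls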;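 note: 0% = DMSO wells given calcium and 100% = 1 mM EGTA wells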
Mdm2 MdmX PPI – human Mdm2/MdmX binding inhibition. inhibition, % at 8 µM. SaOS-2 split-luciferase Mdm2/MdmX complementation, luminescence. 330,000 compounds, 3% hits;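 active = inhibition of at least 50% at 8 µM in the primary screen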
Target sequence (O15151 whole entry, looked up): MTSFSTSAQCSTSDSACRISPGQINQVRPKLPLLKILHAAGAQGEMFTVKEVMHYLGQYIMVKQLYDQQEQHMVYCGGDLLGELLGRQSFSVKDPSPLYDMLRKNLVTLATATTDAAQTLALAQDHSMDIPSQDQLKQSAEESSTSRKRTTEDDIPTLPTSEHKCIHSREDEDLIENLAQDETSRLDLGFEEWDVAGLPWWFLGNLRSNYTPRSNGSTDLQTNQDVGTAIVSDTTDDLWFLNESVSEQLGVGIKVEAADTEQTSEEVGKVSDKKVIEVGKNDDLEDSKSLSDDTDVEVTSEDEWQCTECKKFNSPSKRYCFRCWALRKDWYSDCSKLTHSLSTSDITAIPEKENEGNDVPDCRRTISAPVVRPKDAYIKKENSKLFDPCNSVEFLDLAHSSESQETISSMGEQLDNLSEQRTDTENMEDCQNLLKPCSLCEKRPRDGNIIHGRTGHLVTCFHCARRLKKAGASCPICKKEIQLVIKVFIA
Target sequence (Q00987 whole entry, looked up): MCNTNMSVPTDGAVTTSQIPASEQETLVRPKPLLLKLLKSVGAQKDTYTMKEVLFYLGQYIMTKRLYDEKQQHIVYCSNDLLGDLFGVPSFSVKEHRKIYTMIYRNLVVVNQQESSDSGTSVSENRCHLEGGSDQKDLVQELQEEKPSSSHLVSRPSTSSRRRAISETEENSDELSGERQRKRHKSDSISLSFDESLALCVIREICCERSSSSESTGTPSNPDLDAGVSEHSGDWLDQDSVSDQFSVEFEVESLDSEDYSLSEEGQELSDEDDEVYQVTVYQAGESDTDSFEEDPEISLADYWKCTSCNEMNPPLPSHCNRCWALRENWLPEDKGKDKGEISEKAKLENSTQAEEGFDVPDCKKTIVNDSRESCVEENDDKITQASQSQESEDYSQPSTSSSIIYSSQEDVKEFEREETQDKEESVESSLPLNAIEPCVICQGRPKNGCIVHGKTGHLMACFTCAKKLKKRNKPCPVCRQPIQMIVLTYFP
TIM10 inh – TIM10 yeast growth inhibition; S. cerevisiae TIM10 strain growth, BacTiter-Glo luminescence, 24 h; inhibition, % at 10 µM; 330,000 compounds, 1.4% hits; AID 463195;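 active = inhibition of 40% or more at the single tested concentration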;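 note: wild-type TIM10 isogenic control strain grown at permissive 25 °C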
Mdm2-MdmX conf – confirmation of human Mdm2/MdmX interaction inhibitors; AID 489028; Mdm2-MdmX binding, luminescent assay; 10,000 compounds, 55% hits; shares compounds with Mdm2 MdmX PPI; inhibition, % at 8 µM; in the data active = inhibition above about 40%
Full FLuc ctr – counter-screen for Mdm2/MdmX inhibitors: full-length luciferase | shares compounds with Mdm2 MdmX PPI | SaOS-2 full-length luciferase counterscreen, luminescence | inhibition, % at 8 µM | 6,200 compounds, 77% hits | AID 504607;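 active = mean inhibition at 8 µM reaching about 37%, which flags the compound as non-specific, limit read from the data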;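 note: p53-null SaOS-2 cells with luciferase driven by a doxycycline-inducible promoter; compound on cells about two nights before reading with doxycycline added after day one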
An asterisk follows results filed as active; / = no result shown.

SMILES	tim23-1 inh	tim10-1 inh	MPTP block	Mdm2 MdmX PPI	TIM10 inh	Mdm2-MdmX conf	Full FLuc ctr
COc1cccc(CN2CCC2(C)C(=O)Nc2cnc3ccccc3c2)c1F (centres undefined)	/	/	0	/	/	/	/
COc1cccc(OCc2cc(C(=O)NC3CCOCC3)no2)c1	10	14	0	-62	-1	/	/
COc1ccc(/C=N/Nc2nc(Nc3ccccc3)nc(N3CCCC3)n2)cc1[N+](=O)[O-]	0	-8	-1	97*	8	92*	61*
Cc1cc2nc(C3CCCCC3)c(Cc3cccc(Cl)c3)n2c(C)c1Br	/	/	0	/	/	/	/
COc1cc(NC(=O)c2cc(-c3ccccc3)nc3c2cnn3C(C)C)cc(OC)c1OC	-2	14	6	63*	16	28	/
CCN(CC)CCNc1ncnc2c1sc1nc(N3CCCC3)c3c(c12)CC(C)(C)OC3	1	-1	35	59*	1	32	/
CCOC(=O)c1c(NC(=O)CSc2nnnn2-c2ccccc2)sc2c1CC(C)(C)NC2(C)C	4	6	1	55*	17	20	/
Cc1ccc(S(=O)(=O)N2C[C@]3(O)C[C@@H]4C(=O)N(c5ccccc5)C(=O)[C@@H]4C[C@]3(OC(=O)NC3CCCC3)C2)cc1	/	/	-2	/	/	/	/
CCn1c(CNc2ccc(Cl)cc2)nnc1SCc1ccc(Cl)cc1	44	9	3	47	17	/	/
COc1cccc2sc(N3CCN(c4nc5ccccc5s4)CC3)nc12	-5	-4	8	62*	5	61*	81*
COc1cccc(/C=C/c2ccc3cccc(O)c3n2)c1	22	17	0	62*	15	-143	/
CCn1cc(C(=O)NCCCO)c(=O)c2cc(F)c(N3CCN(C)CC3)cc21	-4	-1	2	10	4	/	/
CCCCNC(=O)C1(C)CCC(=O)N1CCc1c[nH]c2ccccc12 (centres undefined)	/	/	0	/	/	/	/
Fc1cccc(Cc2c(-c3ccc(Cl)cc3)nc3ccc(Br)cn23)c1	/	/	0	/	/	/	/
CCn1c(-c2ccccc2O)n[nH]c1=S	3	-7	-2	-31	-3	/	/
COc1ccc2[nH]c(=O)cc(C(=O)O)c2c1	5	15	-2	8	6	/	/
CN(C)C(=O)CSc1cccc2cccnc12	32	35	1	70*	-11	-3	/
COc1cc(OC)c2c(-c3cccc(-c4ccc(O)cc4)c3)cc(=O)oc2c1	42	-20	-1	73*	-74	56*	43*
CC1ON=C(c2ccccn2)N(Cc2ccc(S(C)(=O)=O)cc2)C1=O (centres undefined)	/	/	-3	/	/	/	/
CCN1C(=O)c2cccc3c(S(=O)(=O)Nc4nc(C)cs4)ccc1c23	24	12	1	73*	-4	20	/
CC1CCN(C(=O)CN2C(=O)c3ccccc3S2(=O)=O)CC1	9	12	-2	54*	2	37	/
CN(CC(=O)Nc1ccccc1Br)C(=O)c1cccnc1Nc1cccc(C(F)(F)F)c1	45	15	1	56*	-13	-3	/
O=c1cc(CN2CCN(c3ccc(F)cc3)CC2)c2cc3c(cc2o1)CCCC3	12	11	1	68*	-25	1	/
Cc1c(NS(=O)(=O)c2cccc(C(=O)NCc3cccc(Cl)c3)c2)c(=O)n(-c2ccccc2)n1C	/	/	1	/	/	/	/
O=C(NCc1cccc(F)c1)Nc1nnc([C@@H]2C[C@H](O)[C@@H](CO)O2)s1	/	/	0	/	/	/	/
SMILES	tim23-1 inh	tim10-1 inh	MPTP block	Mdm2 MdmX PPI	TIM10 inh	Mdm2-MdmX conf	Full FLuc ctr
OCCNc1nc(N2CCCCC2)nc2ccccc12	-3	-3	0	4	-11	/	/
COc1cc(NC(=O)COC(=O)c2[nH]c(C)c(C(C)=O)c2C)cc(OC)c1	-8	-9	2	51*	-13	24	/
Cc1ccc2nc(NNC(=O)c3ccc(S(=O)(=O)N4CCc5ccccc5C4)cc3)sc2c1	23	-10	14	74*	-25	88*	63*
Cc1nc(SCc2nc3ccc(Cl)cc3[nH]2)c2oc3ccccc3c2n1	45	21	37	31	-1	/	/
CC(C)c1nnc(NC(=O)c2nc(S(=O)(=O)Cc3ccccc3)ncc2Cl)s1	9	-5	-2	97*	4	76*	50*
COc1cc(C=C2C(=O)C=CC2=O)ccc1O	/	/	8	/	/	/	/
COc1ccc2[nH]c3nc(SCC(=O)Nc4ccc5c(c4)OCO5)nnc3c2c1	-23	14	1	66*	-12	6	/
O=C(Cc1ccc(NC(=O)C2CCCN(C(=O)c3ccccc3)C2)cc1)Nc1ccc(C(=O)N2CCOCC2)cc1 (centres undefined)	/	/	0	/	/	/	/
CCc1cc2c(=O)n(Cc3ccco3)c(SCc3c(C)noc3C)nc2s1	26	29	1	72*	13	66*	48*
O=C(NNc1cccc(Cl)n1)c1ccccc1CC[N+](=O)[O-]	3	13	0	92*	15	-9	/
Cc1nc(Nc2nc(CSc3ccc(Cl)cc3)cc(=O)[nH]2)nc2ccccc12	7	16	0	25	19	/	/
CCCCNC(=O)C1C(c2ccc(OC)cc2)=Nc2ccccc2N1C(=O)c1ccc2ncccc2c1 (centres undefined)	/	/	-2	/	/	/	/
Cn1nnnc1SCC(=O)N1CCN(S(=O)(=O)c2ccccc2)CC1	3	1	1	-7	-1	/	/
COc1ccc(-c2ccc3c(c2)S(=O)(=O)c2cccc(C(=O)N4CCN(C5CCCCC5)CC4)c2C3=O)cc1OC	6	19	1	26	13	/	/
CCCCNc1c2c3c(cccc3n(C)c1=O)C(=O)c1ccccc1-2	-3	22	2	51*	-14	33	/
Cc1ccc(-n2cc(C(=O)c3ccc(N4CCN(C)CC4)cc3)nn2)cc1Cl	17	-16	-1	98*	-6	4	/
CCCCCC(=O)N1C[C@@H](O)[C@H](n2cc(COC(=O)c3ccccc3)nn2)C[C@@H]1c1ccccc1	/	/	-2	/	/	/	/
CCOc1ccccc1OCCC(=O)N1CCN(S(=O)(=O)c2ccccc2[N+](=O)[O-])CC1	22	12	-1	62*	3	19	/
COc1ccc(NC(=O)C2CCN(c3cc(-c4ccccc4)nc4ncnn34)CC2)cc1OC	-2	10	1	54*	5	36	60*
COc1ccc(Nc2nc(N)nc(CSC(=S)N3CCCCC3)n2)cc1	25	37	-1	22	35	/	/
O=c1cc(-c2c(F)c(F)c(F)c(F)c2F)oc2ccccc12	28	17	0	96*	15	10	/
